Assay results from PubChem BioAssay (EPA / NIEHS).
The source made the active and inactive calls. The calls were made as follows: active = hit-call score of the fitted dose curve at least 0.9, where 1 is the maximum; inactive = score below 0.9.

Columns and labels:
[1] = tested on: TTR (gene 7276); assay: CCTE_GLTED_hTTR_0.125uM: CCTE's human Transthyretin (hTTR) Inhibition Assay, with 0.125uM TTR, Great Lakes Toxicology and Ecology Division (GLTED) Lab (AID 2284431);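 also: hits lower the fluorescence signal relative to DMSO baseline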
Procedure, shortened: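 Cell-free displacement of the fluorescent probe ANSA from human TTR (0.125uM) after 2 h incubation with test chemical. Fluorescence read at 380 nm excitation/475 nm emission; loss of signal fitted relative to DMSO baseline.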

[2] = CCTE_Padilla_ZF_Score.General: CCTE's 144 Hour Post-fertilization zebrafish Assay Score for General Malformation, Padilla Lab (AID 2284411)
Procedure, shortened: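 Wild-type zebrafish embryos were plated singly at 6-8 hpf in 10% Hanks' and exposed in sealed wells at 26C until rinsed on 5 dpf. At 6 dpf two blinded assessors scored mortality, hatching and malformations by stereomicroscopy; gain-of-signal versus DMSO.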

[3] = CCTE_Padilla_ZF_Score.Spine: CCTE's 144 Hour Post-fertilization zebrafish Assay Score for Spine Malformation, Padilla Lab (AID 2284407)
Procedure, shortened: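 Wild-type zebrafish embryos, one per well in Hanks' solution, dosed at 6–8 hpf in sealed plates at 26C, 14:10 h light:dark; rinsed at 5 dpf. Two blinded assessors scored spinal defects by stereomicroscopy at 6 dpf; fitted versus DMSO.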

[4] = CCTE_Padilla_ZF_Score.Swim_bladder: CCTE's 144 Hour Post-fertilization zebrafish Assay Score for Swim Bladder Malformation, Padilla Lab (AID 2284408)
Procedure, shortened: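 Wild-type zebrafish embryos, one per well in 10% Hanks', dosed at 6–8 hpf, sealed, reared at 26C and rinsed at 5 dpf. Blinded assessors scored uninflated swim bladder by stereomicroscopy at 6 dpf, relative to DMSO.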

[5] = CCTE_Padilla_ZF_Score.Position: CCTE's 144 Hour Post-fertilization zebrafish Assay Score for Position, Padilla Lab (AID 2284409)
Procedure, shortened: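 Wild-type zebrafish embryos (with chorions) exposed singly from 6–8 hpf in sealed wells of Hanks' solution at 26C, rinsed at 5 dpf. At 6 dpf, blinded assessors scored abnormal water-column position by brightfield stereomicroscopy, relative to DMSO.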

[6] = CCTE_Padilla_ZF_Score.Living: CCTE's 144 Hour Post-fertilization zebrafish Assay Score for Viability, Padilla Lab (AID 2284410);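 also: larval death at 6 dpf judged by absent heartbeat or coagulation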
Procedure, shortened: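 Wild-type zebrafish embryos were exposed singly from 6–8 hpf in sealed wells of Hanks' solution at 26C, then rinsed at 5 dpf. At 6 dpf, blinded assessors scored mortality (no heartbeat or coagulation) by stereomicroscopy, fitted against DMSO.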

[7] = CCTE_Padilla_ZF_Score.Tail: CCTE's 144 Hour Post-fertilization zebrafish Assay Score for Tail Malformation, Padilla Lab (AID 2284414)
Procedure: (§1) CCTE_Padilla_ZF_Phenotype_Score is a whole embryo, multiplexed assay using zebrafish ova exposed for 144 hours post fertilization on a 96-well plate.CCTE_Padilla_ZF_Score.Tail is one of one assay component(s) measured or calculated from the CCTE_Padilla_ZF_Phenotype_Score assay. It is designed to make measurements of zebrafish development as detected with brightfield microscopy of developing zebrafish embryos.Data from the assay component CCTE_Padilla_ZF_Score.Tail was analyzed into 1 assay endpoints. This assay endpoint, CCTE_Padilla_ZF_Score.Tail, was analyzed in the positive analysis fitting direction relative to DMSO as the negative control and baseline of activity. Using a type of viability reporter, gain-of-signal activity can be used to understand changes in developmentals as they relate to the whole embryo. To generalize the intended target to other relatable targets, this assay endpoint is annotated to the zebrafish development intended target family, where the subfamily is lower trunk morphogenesis.
(§2) Zebrafish husbandry: Wild type adult zebrafish (Danio rerio; undefined outbred stock obtained from Aquatic Research Organisms, Hampton, NH, 03842) were housed in an AAALAC-approved animal facility at 28C with a 14:10 h light: dark cycle (lights on at 08:30 h). Adult fish (2-3 females per male; density = 15-20 adults per tank) were kept in one of several 9-liter (L) flow-through colony tanks (Aquaneering Inc., San Diego, CA). All adults in a colony tank were placed in a 2 L (static) breeding tank (Aquatic Habitats, Apopka, FL) one hour prior to light onset. Typically, adults from two to three colony tanks were mated on the same day. Two hours after light onset the adults were returned to the colony tank. […]

[8] = CCTE_Padilla_ZF_Score.Blood_pooling: CCTE's 144 Hour Post-fertilization zebrafish Assay Score for Blood Pooling, Padilla Lab (AID 2284415)
Procedure: as §1, with “plate.CCTE_Padilla_ZF_Score.Blood_pooling” for “plate.CCTE_Padilla_ZF_Score.Tail”, “CCTE_Padilla_ZF_Score.Blood_pooling” for “CCTE_Padilla_ZF_Score.Tail”, “CCTE_Padilla_ZF_Score.Blood_pooling,” for “CCTE_Padilla_ZF_Score.Tail,”, “swim bladder” for “lower trunk”
as §2

[9] = CCTE_Padilla_ZF_Score.Any: CCTE's 144 Hour Post-fertilization zebrafish Assay Score for Any Mortality or Malformation, Padilla Lab (AID 2284416)
Procedure: as §1, with “plate.CCTE_Padilla_ZF_Score.Any” for “plate.CCTE_Padilla_ZF_Score.Tail”, “CCTE_Padilla_ZF_Score.Any” for “CCTE_Padilla_ZF_Score.Tail”, “CCTE_Padilla_ZF_Score.Any,” for “CCTE_Padilla_ZF_Score.Tail,”, “embryonic morphogenesis and mortality.” for “lower trunk morphogenesis.”
as §2

**Q.** Which AC50 [1] does the source give for `CCCCCCCCCCCCCOP(=O)(O)O` here?
**A.** The AC50 was 0.78 µM (active).

**Q.** Which AC50 [1] does the source give for `CN(C)c1ccc(N=Nc2ccccc2C(=O)O)cc1` here?
**A.** Its AC50 is 8.96 µM (active).

**Q.** Which outcome [2] does the source give for `O=Nc1ccc(O)cc1` here?
**A.** The outcome was “inactive”.

**Q.** Which outcome [2] does the source give for `COCc1c(C(C)C)nc(C(C)C)c(/C=C/[C@@H](O)C[C@@H](O)CC(=O)O)c1-c1ccc(F)cc1` here?
**A.** Its outcome is “inactive”.

**Q.** With `C#CC1(O)CC[C@H]2[C@@H]3CCC4=CCCC[C@@H]4[C@H]3CC[C@@]21C` (stereo partly specified) as the compound, how does the AC50 [2] read?
**A.** Its AC50 is 2.31 µM (active).

**Q.** For `CC=CC(F)(F)C(F)(F)C(F)(F)F`, which outcome [3] is on record?
**A.** Its outcome is “inactive”.

**Q.** And the outcome [4]?
**A.** The outcome was “inactive”.

**Q.** And the outcome [5]?
**A.** The outcome was “inactive”.

**Q.** What about the outcome [6] of the same compound?
**A.** Its outcome is “inactive”.

**Q.** And the outcome [2]?
**A.** Its outcome is “inactive”.

**Q.** And the outcome [7]?
**A.** Its outcome is “inactive”.

**Q.** And the outcome [8]?
**A.** Its outcome is “inactive”.

**Q.** What about the outcome [9] of the same compound?
**A.** Its outcome is “inactive”.

**Q.** For `CCCCC(CC)CCC(CC(C)C)OS(=O)(=O)O` (stereo unspecified), which AC50 [1] is on record?
**A.** Its AC50 is 0.382 µM (active).

**Q.** With `CCCCCCCCCCc1ccccc1` as the compound, how does the outcome [2] read?
**A.** Its outcome is “inactive”.

**Q.** With `CCCCC/C=C\C/C=C\CCCCCCCC(=O)OC` as the compound, how does the outcome [2] read?
**A.** Its outcome is “inactive”.

**Q.** What about the AC50 [1] of the same compound?
**A.** Its AC50 is 9.84 µM (active).

**Q.** For `CCCCCCCCCCCCCCCC[N+](C)(C)CC`, which outcome [2] is on record?
**A.** Its outcome is “inactive”.

**Q.** For `CCCCC(CC)COC(=O)c1ccccc1O` (stereo unspecified), which outcome [2] is on record?
**A.** The outcome was “inactive”.

**Q.** For `CC1=NN(c2cc(S(=O)(=O)O)ccc2Cl)C(=O)C1N=Nc1ccccc1` (stereo unspecified), which AC50 [1] is on record?
**A.** Its AC50 is 5.76 µM (active).

**Q.** For `c1ccc2c(c1)ccc1cc3c(ccc4ccccc43)cc12`, which outcome [2] is on record?
**A.** Its outcome is “inactive”.

**Q.** With `CCCCCCCC/C=C\CCCCCCCC(=O)O` as the compound, how does the AC50 [1] read?
**A.** The AC50 was 3.32 µM (active).

**Q.** For `S=C(NC1CCCCC1)NC1CCCCC1`, which AC50 [2] is on record?
**A.** Its AC50 is 25.5 µM (active).

**Q.** For `FC(F)=C(F)OC(F)(F)C(F)(F)C(F)(F)F`, which outcome [3] is on record?
**A.** Its outcome is “inactive”.

**Q.** What about the outcome [4] of the same compound?
**A.** Its outcome is “inactive”.

**Q.** What about the outcome [5] of the same compound?
**A.** The outcome was “inactive”.

**Q.** And the outcome [6]?
**A.** The outcome was “inactive”.

**Q.** What about the outcome [2] of the same compound?
**A.** Its outcome is “inactive”.

**Q.** And the outcome [7]?
**A.** The outcome was “inactive”.

**Q.** And the outcome [8]?
**A.** The outcome was “inactive”.

**Q.** And the outcome [9]?
**A.** Its outcome is “inactive”.

**Q.** Which outcome [3] does the source give for `CCOC(F)(F)C(F)(F)C(F)(F)C(F)(F)F` here?
**A.** The outcome was “inactive”.

**Q.** And the outcome [4]?
**A.** Its outcome is “inactive”.

**Q.** What about the outcome [5] of the same compound?
**A.** The outcome was “inactive”.

**Q.** What about the outcome [6] of the same compound?
**A.** The outcome was “inactive”.

**Q.** And the outcome [2]?
**A.** The outcome was “inactive”.

**Q.** What about the outcome [7] of the same compound?
**A.** The outcome was “inactive”.

**Q.** And the outcome [8]?
**A.** Its outcome is “inactive”.

**Q.** And the outcome [9]?
**A.** The outcome was “inactive”.

**Q.** For `CCCCCCCCCCOS(=O)(=O)O`, which AC50 [1] is on record?
**A.** Its AC50 is 3.68 µM (active).

**Q.** For `Oc1ccc(Cl)cc1Cc1cc(Cl)ccc1O`, which AC50 [1] is on record?
**A.** The AC50 was 0.129 µM (active).

**Q.** With `CCCCCCCCc1ccc(Nc2ccc(CCCCCCCC)cc2)cc1` as the compound, how does the outcome [2] read?
**A.** Its outcome is “inactive”.

**Q.** For `C=CCOCC(O)CCl` (stereo unspecified), which outcome [2] is on record?
**A.** Its outcome is “inactive”.

**Q.** For `COC(=O)c1c(C)cc(O)c(C)c1O`, which AC50 [1] is on record?
**A.** The AC50 was 1.29 µM (active).

**Q.** For `O=S1(=O)OC(c2ccc(O)cc2)(c2ccc(O)cc2)c2ccccc21`, which AC50 [1] is on record?
**A.** Its AC50 is 3.34 µM (active).

**Q.** Which AC50 [1] does the source give for `O=c1cc(-c2ccccc2)oc2ccccc12` here?
**A.** Its AC50 is 10.8 µM (active).
